Source: paper PMC9574860, “Chemical Toolkit for PARK7: Potent, Selective, and High-Throughput” (Journal of Medicinal Chemistry, 2022)
About 400 (5.1%) of roughly 7,900 compounds showed an effect of 50% or more. Many of the other results were omitted from the sample, so strong results are more common in it than they were.

Each compound was assayed against Parkinson's disease protein 7 (PARK7/DJ1) (human, UniProt Q99497) (assay: primary screen, percent inhibition; read as competition with a fluorescent probe by fluorescence polarization; higher = more effect of the substance). Details: 100 µM.
Parkinson's disease protein 7 (PARK7/DJ1), sequence (Q99497 whole entry, looked up, the tested form may be a part): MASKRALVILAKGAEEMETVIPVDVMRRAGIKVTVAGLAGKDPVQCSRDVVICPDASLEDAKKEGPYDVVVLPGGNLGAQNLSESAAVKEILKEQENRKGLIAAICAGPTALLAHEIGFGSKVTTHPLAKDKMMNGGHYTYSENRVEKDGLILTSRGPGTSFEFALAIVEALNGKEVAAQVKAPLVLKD
Summary of the method: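 Fluorescence-polarization probe displacement (JYQ-107, 20 nM final, 2 h) after 2 h preincubation of PARK7 (0.2 μM final) with each fragment at 100 μM final. Read-out ex/em 480/520 nm; remaining activity derived from FP signal loss relative to reference controls.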

| Structure (SMILES) | Inhibition % [%] |
| --- | --- |
| Cc1cccc(NC2C=CS(=O)(=O)C2)c1 (centres unmarked) | 7.19 |
| O=C(CCl)NCCc1cccs1 | 31.1 |
| C=CC(=O)N1CCC2COCC2C1 (centres unmarked) | 6.41 |
| Cn1nccc1NS(=O)(=O)c1cccc(S(=O)(=O)F)c1 | 89.5 |
| O=C1CCc2cc(C(=O)CCl)c(F)cc2N1 | 1.18 |
| CN(C(=O)CCl)C1CCCCC1 | 92.5 |
| C=CC(=O)N1CCC(CCF)CC1 | 5.32 |
| C=CC(=O)N1CCC[C@@H]2O[C@H](c3ccccc3)C[C@@H]21 (racemic) | 5.3 |
| Fc1ccccc1OCC1CO1 (centres unmarked) | 54.7 |
| O=C(CCl)NNC(=O)c1ccccc1 | -3.2 |
| C=CC(=O)N1CCN(S(=O)(=O)CC)C[C@H]1C | 12.6 |
| N#CN(CC(=O)N1CCNC1=O)c1ccccc1 | 3.42 |
| C=CC(=O)NCC1CCC2(CCC2)CO1 (centres unmarked) | 5.32 |
| Cl.O=C(CCl)N1CCN(c2cccc(Cl)c2)CC1 | 44.3 |
| CCCC(NC(=O)CCl)c1ccccc1 (centres unmarked) | 14.5 |
| CNC(=O)c1ccc(NC(=O)CCl)cc1 | 16.6 |
| C=CC(=O)NC(=O)NC12CC3CC(CC(C3)C1)C2 | 3.27 |
| O=C(CCl)c1ccc(F)c(C(=O)CCl)c1 | 100 |
| C=CC(=O)N1CCC(c2cc3ccccc3[nH]2)C1 (centres unmarked) | 13.2 |
| O=C(CCl)Nc1cccnc1N1CCCC1 | 18.8 |
| CC1CC1C(=O)N1CCCC(CS(=O)(=O)F)C1 (centres unmarked) | 71.5 |

| Structure (SMILES) | Inhibition % [%] |
| --- | --- |
| O=c1cn[nH]c(S)n1 | 74.8 |
| O=S(=O)(F)c1ccc2cn[nH]c2c1 | 72.5 |
| O=C(Nc1cccc(S(=O)(=O)F)c1)c1sccc1OC(F)F | 93.1 |
| O=C(CCl)Nc1ccc2[nH]c(=O)[nH]c2c1 | 34.3 |
| C=CC(=O)N1CCN(C(=O)CC(F)(F)F)CC1 | 12.4 |
| CN(c1ccccc1)S(=O)(=O)c1ccccc1S(=O)(=O)F | 96.6 |
| C=CC(=O)Nc1cnn(COC)c1 | 17.1 |
| COC(=O)Nc1ccc(S(=O)(=O)F)cc1 | 34.7 |
| O=C(CCCCl)N1CCCCC1 | 2.86 |
| C=CC(=O)NCCCC(=O)N1CCc2sccc2C1 | 10.7 |
| O=C(N[C@H]1CC[C@@H](CS(=O)(=O)F)C1)c1cccs1 (racemic) | 96.8 |
| C=CC(=O)NCC1CCN(c2ccncc2)CC1 | 15.3 |
| CC(CNc1nccnc1C#N)c1ccc(F)c(F)c1 (centres unmarked) | 22.4 |
| CN(CC(=O)Nc1ccc(Cl)cc1)C(=O)CCl | 75.9 |
| O=C(CCl)NCc1ccc(F)cc1C(F)(F)F | 13.5 |
| O=S(=O)(F)CC1CCOCC1 | 10.5 |
| ClCC1COCCO1 (centres unmarked) | -2.68 |
| CN(CCc1nccs1)C(=O)c1cccnc1S | 5.89 |
| N#Cc1nccn1Cc1cc(F)cc(F)c1 | 5.08 |
| C=CC(=O)N1CCCC1C (centres unmarked) | 7.71 |
| O=C(Nc1ccncc1)N1CCC(C2OCCO2)CC1 | 9.17 |

| Structure (SMILES) | Inhibition % [%] |
| --- | --- |
| C=CC(=O)N(C)C1CCN(c2ncnc3ccccc23)CC1 | 16.8 |
| C=CC(=O)Nc1c(C)nn(C(C)C)c1C | 0.88 |
| O=C(CCl)NC(=O)Nc1ccc(Br)cc1 | 23.3 |
| Cc1nc(C#N)c(N2CCN(C(=O)CCl)CC2)o1 | 38.4 |
| C=CC(=O)NCCN1C(=O)CNC1=O | 12.9 |
| N#Cc1nnc(-c2ccccc2)s1 | 11.8 |
| O=C(CCl)NC(=O)Nc1ccccc1 | 28.5 |
| C=CC(=O)N1CCOCC1c1cccc(F)c1 (centres unmarked) | 2.96 |
| O=S(=O)(F)c1ccc(-c2cn(Cc3cc(C4CC4)no3)nn2)cc1 | 3.46 |
| O=C(CCl)Nc1cccc(C(=O)N2CCSCC2)c1 | 6.3 |
| O=C(CCl)Nc1ccc([N+](=O)[O-])cc1C(F)(F)F | 12.1 |
| C=CC(=O)N(Cc1cccc(-c2cccnc2)c1)C1CC1 | 12.4 |
| O=C(O)C1CC(O)CN1C(=O)C=Cc1ccc(F)cc1 (centres unmarked) | 2.28 |
| C=CC(=O)NCCC(=O)N1c2ccccc2CCC1C (centres unmarked) | 5.89 |
| CC(c1ccc(Cl)cc1)N(C)C(=O)CCl (centres unmarked) | 98 |
| O=C(CCl)Nc1cc(C(F)(F)F)ccc1-n1cncn1 | 32.5 |
| COc1cc(S(=O)(=O)n2cccn2)ccc1F | 1.65 |
| Cn1c(=O)c2c(nc(Cl)n2CCS(=O)(=O)F)n(C)c1=O | 3.18 |
| Cc1nnc(S)c(C#N)c1C | 53.3 |
| CC1=C(C)CN(c2nccnc2C#N)CC1 | 26 |
